Screens (PubChem BioAssay)
A selection: hits, their analogues and other compounds. The true share with any hit is near 0.83%.
SRC3 inh – SRC3 coactivator transcriptional activity inhibitors, primary screen, cell-based, luminescence; Nuclear receptor coactivator 3 (Homo sapiens), Q9Y6Q9; HEK293 GAL4-SRC3 luciferase reporter; inhibition, % at 3.6 µM; actives 0.17% (n = 360,000); AID 588352, 2011;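 active = inhibition above a per-campaign cutoff, the mean of all compounds plus 3 SD, cut at about 60% in these data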;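 note: higher means less SRC3-driven luciferase light from the GAL4 reporter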
SRC2 inh – inhibition of GAL4-SRC2 driven luciferase reporter, primary screen, SRC2 inhibitor project, cell-based, luminescence; Nuclear receptor coactivator 2 (Homo sapiens), Q15596; HEK293 GAL4-SRC2 luciferase reporter; inhibition, % at 9 µM; actives 0.17% (n = 370,000); AID 651957, 2012;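 active = inhibition above the mean inhibition of all tested compounds plus 3 SD, set per campaign, cut at about 52% in these data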
Gli-Sufu block – Gli-Sufu pathway antagonists, primary screen, luciferase luminescence, Sufu-KO-LIGHT cells, uHTS; inhibition, % at 5 µM; AID 588413, 2011; Sufu-KO-LIGHT fibroblasts, Gli luciferase reporter luminescence; actives 0.74% (n = 340,000);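 active = inhibition above about 55%, limit read from the data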
NR5A2 inv ag – LRH-1 (NR5A2) inverse agonists, primary screen, cell-based, luminescence, HEK293T, StAR-luciferase reporter | Nuclear receptor subfamily 5 group A member 2 (Homo sapiens), O00482 | LRH-1 transfected, 24 h | inhibition, % at 3.6 µM | actives 0.13% (n = 360,000) | AID 602396, 2012;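 active = inhibition above the mean inhibition of all tested compounds plus 3 SD, cut at about 73% in these data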
Target sequence (O00482 whole entry, looked up): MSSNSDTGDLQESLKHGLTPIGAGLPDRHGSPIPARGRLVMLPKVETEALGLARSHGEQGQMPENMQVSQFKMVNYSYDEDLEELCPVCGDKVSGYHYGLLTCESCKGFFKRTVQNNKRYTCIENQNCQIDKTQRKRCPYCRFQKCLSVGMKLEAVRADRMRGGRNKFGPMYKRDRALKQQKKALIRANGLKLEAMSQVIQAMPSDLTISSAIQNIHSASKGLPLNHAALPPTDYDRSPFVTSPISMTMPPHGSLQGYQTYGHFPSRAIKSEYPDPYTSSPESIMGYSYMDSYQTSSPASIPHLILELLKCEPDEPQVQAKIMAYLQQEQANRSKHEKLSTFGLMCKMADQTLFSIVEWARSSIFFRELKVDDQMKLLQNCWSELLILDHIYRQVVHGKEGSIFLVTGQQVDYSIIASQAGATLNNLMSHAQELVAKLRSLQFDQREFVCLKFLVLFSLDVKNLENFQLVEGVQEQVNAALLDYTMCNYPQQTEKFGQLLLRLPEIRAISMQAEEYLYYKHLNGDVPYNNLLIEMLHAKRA
SRC1 inh – SRC1 coactivator transcriptional activity inhibitors, primary screen, cell-based, luminescence; Nuclear receptor coactivator 1 (Homo sapiens), Q15788; HEK293 GAL4-SRC1 luciferase reporter; inhibition, % at 3.6 µM; actives 0.12% (n = 360,000); AID 588354, 2011;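 active = inhibition above the campaign mean plus 3 SD, with each screening campaign given its own cutoff, cut at about 60% in these data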
Gli-Sufu confirm – Gli-SUFU pathway antagonists, confirmation, single concentration, luciferase luminescence, Sufu-KO-LIGHT cells | shares compounds with Gli-Sufu block | Gli luciferase reporter | inhibition, % at 5 µM | actives 40% (n = 2,500) | AID 602428, 2012;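 active = mean inhibition at 5 µM reaching about 45%, limit read from the data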
SufuKO cytotox – cytotoxicity in Sufu-KO-LIGHT cells, confirmation, cytotoxicity control for Gli-SUFU antagonist project, cell-based, ATP luminescence, single concentration; actives 32% (n = 2,500); shares compounds with Gli-Sufu block; cytotoxicity, % at 5 µM; AID 651994, 2013;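 active = mean cytotoxicity at 5 µM above about 25%, limit read from the data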;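 note: cells exposed to compound overnight for roughly 16 to 18 hours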
Wnt3a cs – Wnt3a reporter signal inhibition, confirmation, counter-screen for Gli-SUFU antagonist project, Wnt-LIGHT cells, luminescence, single concentration; shares compounds with Gli-Sufu block; inhibition, % at 6.25 µM; Wnt3a-driven luciferase reporter; actives 20% (n = 2,500);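 active = mean inhibition above about 25%, limit read from the data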
A number is an active result; 0 = inactive; - = not tested or not shown.

SMILES | SRC3 inh | SRC2 inh | Gli-Sufu block | NR5A2 inv ag | SRC1 inh | Gli-Sufu confirm | SufuKO cytotox | Wnt3a cs
N#CC1C=Cc2c(ccc3ccccc23)N1C(=O)c1ccccc1 (stereo not drawn) | 0 | 0 | 0 | 0 | 0 | 61 | 57 | 0
COC(=O)Cc1ccc(NC(=O)c2ccc(C(C)(C)C)cc2)cc1 | 0 | 83 | 72 | 0 | 0 | 77 | 45 | 102
Cc1cc(C)nc(SCC(=O)Nc2ccc(N3CCOCC3)c(Cl)c2)n1 | 0 | 0 | 0 | 0 | 0 | 45 | 0 | 0
CC(=O)Nc1ccc(NC(=O)COC(=O)c2c(C)nn(-c3ccccc3)c2C)cc1 | 0 | 0 | 0 | 0 | 0 | - | - | -
O=C(CN1CCCC1)N/N=C/c1c(O)ccc2ccccc12 | 0 | 0 | 0 | 0 | 0 | 66 | 37 | 60
O=C(c1ccncc1)N1CCCC(N2CCN(c3cccc(C(F)(F)F)c3)CC2)C1 (stereo not drawn) | 0 | 0 | 0 | 0 | 0 | - | - | -
COc1ccc(-c2cn[nH]c2-c2ccc(OCc3ccccc3)cc2O)cc1 | 0 | 0 | 0 | 0 | 0 | - | - | -
CCN(Cc1ccccc1)Cc1ccc(OCc2ccccc2)cc1 | 0 | 0 | 59 | 0 | 0 | 0 | 0 | 0
NC(=O)NOCc1ccc(Cl)cc1Cl | 0 | 0 | 0 | 0 | 0 | - | - | -
CCOC(=O)[C@H]1[C@H]2COc3ccc(OC)cc3[C@@H]2N2C(=O)c3cc(OC)c(OC)cc3NC(=O)[C@@]12C | 0 | 0 | 99 | 0 | 0 | 0 | 0 | 0
COc1ccccc1NS(=O)(=O)c1ccc2c(c1)CCN2C(=O)CCC(=O)O | 0 | 0 | 0 | 0 | 0 | 0 | 0 | 0
O=C(c1ccc(=O)[nH]c1)N1CCN(S(=O)(=O)c2ccc(Cl)cc2)CC1 | 0 | 0 | 0 | 0 | 0 | 0 | 0 | 0
CC(=O)OCC1=C(C(=O)O)N2C(=O)C(NC(=O)c3ccc(COc4c(C)cccc4Cl)o3)C2SC1 (stereo not drawn) | 0 | 0 | 0 | 0 | 0 | - | - | -
O=C(c1cc(COc2cccc3cnccc23)on1)N1CCCC(CCCO)C1 (stereo not drawn) | 0 | 0 | 80 | 0 | 0 | 74 | 29 | 0
COC(=O)[C@]12C[C@H](CC(=O)N3CCN(C(=O)C4CC4)CC3)C(=O)N(CCC3=CCCCC3)C1=C[C@H](C1CCCC1)O[C@@H]2C | - | 0 | - | - | - | - | - | -
CCCc1nc(SCC(=O)Nc2nnc(SCC)s2)c2c(=O)n(C)c(=O)n(C)c2n1 | 0 | 0 | 58 | 0 | 0 | 56 | 35 | 0
c1ccc(-c2c[n+]3c(n2-c2ccccc2)CCC3)cc1 | 0 | 0 | 59.8 | 0 | 0 | 68.5 | 0 | 0
COc1ccc(C(C(=O)NC2CCCCC2)N(C(=O)CCl)c2ccc(Cl)cc2)cc1 (stereo not drawn) | 0 | - | 85 | 0 | 0 | 0 | 28 | 0
O=C(c1ccccc1Cl)N1CCC(N2CCC(C(=O)N3CCCC3)CC2)CC1 | 0 | 0 | 92 | 0 | 0 | 0 | 0 | 0
CC(=O)N1CCc2cc(S(=O)(=O)NCCC(=O)N(C)Cc3ccccc3F)ccc21 | - | 0 | - | - | - | - | - | -
Cc1ccc(C(=O)Cn2nnc(-c3ccccc3)n2)cc1 | 0 | 0 | 0 | 0 | 0 | - | - | -
O=C(OC12CCCN(C1)/C(=C/c1ccc(Cl)cc1)C2)c1ccccc1 (stereo not drawn) | - | 0 | - | - | - | - | - | -
COc1ccc(-c2c(C#N)c(N)nc3c2CCc2ccccc2-3)cc1OC | - | 0 | 0 | - | - | 56 | 0 | 0
O=c1[nH]c(/C=C2\C=Nc3ccccc32)c(O)n1Cc1ccccc1F | 0 | 0 | 56 | 0 | 0 | 65 | 27 | 0
Cc1c[nH]c2cccc(-c3ccc(OCc4ccccc4)cc3)c12 | - | 0 | - | - | - | - | - | -
SMILES | SRC3 inh | SRC2 inh | Gli-Sufu block | NR5A2 inv ag | SRC1 inh | Gli-Sufu confirm | SufuKO cytotox | Wnt3a cs
Cc1nnc(NCc2ccncc2)c2ccccc12 | 0 | 0 | 0 | 0 | 0 | 0 | 0 | 0
COc1ccccc1CCNC(=O)c1cc(-c2ccncc2)nc2ccc(Br)cc12 | 0 | 0 | 67 | 0 | 0 | 0 | 25 | 0
COc1ccc(N(C(=O)c2cnccn2)C(C(=O)NC2CCCCC2)c2ccc(Cl)cc2)cc1 (stereo not drawn) | 0 | 0 | 0 | 0 | 0 | - | - | -
CCOC(=O)c1[nH]c2ccccc2c1NC(=S)Nc1ccccc1C | 0 | 0 | 0 | 0 | 0 | - | - | -
C[C@H]1/C=C/CC(=O)N[C@@H](c2ccc3ccccc3c2)[C@@H](C)/C=C/CC(=O)N[C@H]1c1ccc2ccccc2c1 | - | 0 | - | - | - | - | - | -
Cc1cccc(OCCn2cc(/C=N/NC(=O)c3ccncc3)c3ccccc32)c1 | 0 | 0 | 96 | 0 | 0 | 0 | 29 | 0
Cc1nc2ccc(S(=O)(=O)NCC(=O)NCCN3CCCCCC3)cc2s1 | 0 | 0 | 83.0 | 0 | 0 | 0 | 0 | 0
Cc1cc(C)cc(C(=O)N(NC(=O)Nc2ccc(Cl)cc2)C(C)(C)C)c1 | 0 | 0 | 60 | 0 | 0 | 0 | 0 | 0
CC(NC(=O)c1cccc(S(=O)(=O)N2CCN(C)CC2)c1)C1CC2CCC1C2 (stereo not drawn) | 0 | 0 | 58 | 0 | 0 | 0 | 0 | 0
Clc1ccc(-c2cn(-c3ccccc3)c3[n+]2CCS3)cc1 | 0 | 0 | 56 | 0 | 0 | 56 | 0 | 0
CCC1Sc2ccc(S(=O)(=O)CCC(=O)Nc3ccccc3Cl)cc2NC1=O (stereo not drawn) | 0 | 0 | 0 | 0 | 0 | 0 | 0 | 0
NC(=S)N=Nc1c(O)[nH]c2ccccc12 | 0 | 0 | 0 | 0 | 0 | - | - | -
CC(COc1ccc(C#N)c(F)c1)CN1CCC(C(O)(c2ccccc2)c2ccccc2)CC1 (stereo not drawn) | - | 0 | - | - | - | - | - | -
Cc1ccc(S(=O)(=O)Nc2ccccc2C(=O)Nc2nc(-c3ccc(F)cc3)cs2)cc1 | 0 | 0 | 77.2 | 0 | 0 | 78.7 | 35.1 | 77.5
C=CCNC(=O)N1CCN(Cc2nc3ccccc3c(=O)[nH]2)CC1 | - | 0 | - | - | - | - | - | -
COc1ccc(C(=O)OCCCN(C)C2CN(Cc3cn(Cc4ccccc4Cl)nn3)S(=O)(=O)C2)cc1OC (stereo not drawn) | - | 0 | - | - | - | - | - | -
COc1cc(C)c(C)cc1S(=O)(=O)N1CCN(Cc2ccccc2)CC1 | 0 | 0 | 0 | 0 | 0 | 0 | 0 | 0
Cc1ccc2c(c1)N(CCC(=O)NCc1cccnc1)C(=O)CO2 | 0 | 0 | 0 | 0 | 0 | - | - | -
Cc1[nH]n(-c2ccccc2)c(=S)c1C=NCCCN=Cc1c(C)[nH]n(-c2ccccc2)c1=S | 0 | 0 | 71 | 0 | 0 | 0 | 32 | 0
CCOc1ccc(-n2c(SCC(=O)Nc3ccc(S(=O)(=O)Nc4cc(C)nc(C)n4)cc3)nnc2-c2ccc(OC)cc2)cc1 | - | 0 | - | - | - | - | - | -
COc1ccc(-n2nnnc2SCC(=O)Nc2nnc(C)s2)cc1 | 0 | 0 | 59 | 0 | 0 | 0 | 0 | 0
